FBW7 activator = FBW7 E3 ligase activators, primary screen, biochemical, AlphaScreen, human. F-box/WD repeat-containing protein 7 (Homo sapiens), Q969H0. AlphaScreen FBW7–phospho-cyclin E peptide binding, activator screen. normalized activity (activation), % at 26.1 µM. 0.13% of 650,000 active. AID 1259310, 2017; in the data active = normalized activity above about 1.9%;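 note: purified mutant Fbw7 with reduced substrate affinity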
TEAD-YAP block = TEAD-YAP interaction inhibition, primary screen, TEAD-YAP interaction inhibitor project, luminescence, HEK-TIYL cells | 1.4% of 640,000 active | TEAD-Gal4/YAP UAS-luciferase luminescence | inhibition, % at 9.12 µM; in the data active = inhibition above about 32%;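 note: 0% = median of test compound wells and 100% = reference inhibitor wells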
GPR151 activ = activators of human GPR151, primary screen, cell-based, PathHunter beta-arrestin, luminescence; G-protein coupled receptor 151 (Homo sapiens), Q8TDV0; PathHunter beta-arrestin GPR151 cells; activation, % at 11.2 µM; 1% of 650,000 active; AID 1508602, 2020; in the data active = activation above about 4.9%;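 note: 0% = median of compound wells and 100% = cells with positive control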
Target sequence (Q8TDV0 whole entry, looked up): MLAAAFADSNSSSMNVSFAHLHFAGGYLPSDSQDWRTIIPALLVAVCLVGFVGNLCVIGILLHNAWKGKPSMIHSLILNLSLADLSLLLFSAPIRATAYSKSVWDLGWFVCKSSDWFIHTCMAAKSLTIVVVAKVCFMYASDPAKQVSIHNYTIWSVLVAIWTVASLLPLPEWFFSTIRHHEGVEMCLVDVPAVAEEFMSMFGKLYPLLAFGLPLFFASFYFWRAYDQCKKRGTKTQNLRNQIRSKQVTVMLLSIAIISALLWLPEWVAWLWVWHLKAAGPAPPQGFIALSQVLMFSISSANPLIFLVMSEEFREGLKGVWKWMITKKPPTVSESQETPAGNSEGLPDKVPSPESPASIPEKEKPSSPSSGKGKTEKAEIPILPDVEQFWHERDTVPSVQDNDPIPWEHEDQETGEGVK
MITF primary = MITF inhibitors, primary screen, biochemical, AlphaScreen, human; Microphthalmia-associated transcription factor (Homo sapiens), O75030; AlphaScreen MITF homodimerization, bead proximity signal; inhibition, % at 2.6 µM; 0.91% of 650,000 active; in the data active = inhibition above about 50%;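 note: 0% = vehicle wells with protein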
* hit, by the source's call. Sampled rows, rich in hits. Any-hit rate of the full collection: about 3.5%.

Screening CC#CC(=O)N1CCC(CCC(=O)NCCOC)CC1 returned FBW7 activator 0, TEAD-YAP block -3, GPR151 activ -1 and MITF primary -9.
Screening Cc1cccn2c(CNCCSc3nccn3C)c(C(=O)N3CCCCC3)nc12 returned FBW7 activator 0, TEAD-YAP block -5, GPR151 activ 1 and MITF primary 5.
`Cc1nn(-c2ccccc2)c(Cl)c1/C=N/Nc1ncnc(N)c1[N+](=O)[O-]` gave FBW7 activator 0, TEAD-YAP block 32*, GPR151 activ 2 and MITF primary 2.
Screening c1cncc(Nc2nc(Nc3ccc(N4CCOCC4)cc3)c3[nH]cnc3n2)c1 returned FBW7 activator 0, TEAD-YAP block 37*, GPR151 activ 1 and MITF primary 3.
Screening O=C(O[C@@H]1Cc2c(O)cc(O)cc2O[C@@H]1c1ccc(O)c(O)c1)c1cc(O)c(O)c(O)c1 returned FBW7 activator 0, TEAD-YAP block 0, GPR151 activ 0 and MITF primary 83*.
For COCCn1c(C)cc(C(=O)COC(=O)c2ccccc2Br)c1C the results were FBW7 activator 0, TEAD-YAP block 82*, GPR151 activ -6 and MITF primary 7.
For Cc1ccc(NC(=O)/C(=C\c2ccc([N+](=O)[O-])cc2)NC(=O)c2ccccc2Br)c(Br)c1 the results were FBW7 activator 0, TEAD-YAP block -2, GPR151 activ 0 and MITF primary 21.
For O=C(NC1CCCCC1)c1ccc2c(c1)OCO2 the results were FBW7 activator 0, TEAD-YAP block -18, GPR151 activ 0 and MITF primary -1.
O=C(NC1CC1)c1ccc(-c2nc(NCc3nc4ccccc4[nH]3)c3ncn(C4CCCCC4)c3n2)cc1 was read as FBW7 activator 0, TEAD-YAP block 45*, GPR151 activ -1 and MITF primary 5.
`COCCCNc1ncnc2sc(C)cc12` gave FBW7 activator 0, TEAD-YAP block 17, GPR151 activ 2 and MITF primary -1.
`O=C(Nc1cccc(Cl)c1)c1ccccc1Br` gave FBW7 activator 0, TEAD-YAP block -40, GPR151 activ 0 and MITF primary 5.
Screening CCOCCn1c2c(c3ccccc31)=NC1C=CC=CC1N=2 (stereo not drawn) returned FBW7 activator 2.7*, TEAD-YAP block -26, GPR151 activ -1 and MITF primary 8.
CCCNc1cc(-c2csc3ccccc23)nc(N)n1 was read as FBW7 activator 0, TEAD-YAP block 5, GPR151 activ 0 and MITF primary 3.
`OCc1ccc(-c2cnn3c(NCc4ccc(F)cc4)ccnc23)cc1` gave FBW7 activator 0, TEAD-YAP block -22, GPR151 activ -1 and MITF primary -15.
`COC(=O)c1ccccc1NC(=O)CN1C(=O)NC(c2ccccc2)(c2ccccc2)C1=O` gave FBW7 activator 0, TEAD-YAP block -6, GPR151 activ -1 and MITF primary 11.
Screening CC(=O)OC[C@H]1O[C@H](C#Cc2ccc(C(C)(C)C)cc2)C=C[C@@H]1OC(C)=O returned FBW7 activator 0, GPR151 activ 0 and MITF primary -2.
`CC1=CC(C)C(C2Nc3ccccc3C(=O)N2c2ccccc2C)CC1` (stereo not drawn) gave FBW7 activator 0, TEAD-YAP block 4, GPR151 activ 0 and MITF primary -1.
For Cc1nn(-c2ccc(F)cc2)c2sc(C(=O)NCc3ccc(S(N)(=O)=O)cc3)cc12 the results were FBW7 activator 0, TEAD-YAP block 40*, GPR151 activ 0 and MITF primary -1.
Screening C=CCN1C(=O)/C(=C\c2ccc(-c3cccc(C(=O)O)c3)o2)C(=O)NC1=S returned FBW7 activator -1, TEAD-YAP block 0, GPR151 activ 1 and MITF primary 64*.
For Fc1ccccc1N1CCN(CC2CC3C=CC2C3)CC1 (stereo not drawn) the results were FBW7 activator 0, TEAD-YAP block -9, GPR151 activ 1 and MITF primary 30.
`CC(=O)c1ccc(Nc2ccc(-c3ccccc3F)nn2)cc1` gave FBW7 activator 0, TEAD-YAP block 57*, GPR151 activ 0 and MITF primary 2.
`COc1ccc(OC)c(Nc2cc(C)nc3ccccc23)c1` gave FBW7 activator 0, TEAD-YAP block 37*, GPR151 activ 0 and MITF primary -3.
For CSc1nnc(C(C)(C)C)c(=O)n1/N=C/c1ccccc1O the results were FBW7 activator 0, TEAD-YAP block 6, GPR151 activ 0 and MITF primary 75*.
`CCC(CC)NC(=O)c1cc([N+](=O)[O-])ccc1N1CCOCC1` gave FBW7 activator 0, TEAD-YAP block 9, GPR151 activ 1 and MITF primary 3.
`O=C(Cc1ccccc1)OCc1ccc(-c2ccc(Br)cc2)o1` gave FBW7 activator 0, TEAD-YAP block -17, GPR151 activ -2 and MITF primary -11.
O=C(c1ccc(S(=O)(=O)c2ccc(Br)cc2)c([N+](=O)[O-])c1)N1CCCC1 was read as FBW7 activator 1, TEAD-YAP block 32*, GPR151 activ 0 and MITF primary 15.
For CCOC(=O)Nc1ccc2c(c1)N(C(=O)OCC)c1ccccc1CC2 the results were FBW7 activator 0, TEAD-YAP block 48*, GPR151 activ 0 and MITF primary 5.
For CN(C)CCCN(CCCN(C)C)Cc1ccc(Cl)cc1 the results were FBW7 activator 0, TEAD-YAP block -8, GPR151 activ 0 and MITF primary 37.
For O=C(/C=C/c1ccc2c(c1)OCO2)Nc1ccccc1C(=O)O the results were FBW7 activator 0, TEAD-YAP block 47*, GPR151 activ -7 and MITF primary 20.
`COc1ccc(S(=O)(=O)Oc2c(C=O)cccc2OC)cc1` gave FBW7 activator 0, TEAD-YAP block 46*, GPR151 activ 0 and MITF primary -7.
For O=C(NC1CCCCCC1)c1cccc2[nH]ncc12 the results were FBW7 activator 0, TEAD-YAP block 84*, GPR151 activ -5 and MITF primary 5.
`CN1CCN(c2nc(-c3ccc(C(C)(C)C)cc3)nc3ccccc23)CC1` gave FBW7 activator -1, TEAD-YAP block 82*, GPR151 activ -2 and MITF primary 9.
Screening CC(=O)Nc1ccc(N2CCOCC2)cc1 returned FBW7 activator 0, TEAD-YAP block -9, GPR151 activ 1 and MITF primary -5.
COc1ccc(NC(=O)c2cc(C(C)C)n(-c3nc4ccccc4s3)n2)c(OC)c1 was read as FBW7 activator 0, TEAD-YAP block 64*, GPR151 activ -2 and MITF primary -5.

Screens from PubChem.
